# Where “and” joins values, the source holds several entries; their conditions need not be identical. Equal entries are not always repeated. Values without a mark were called inactive. Where a call stands in place of a potency, no number is given. Calls of active or inactive are those of the source. Unless noted, the call rests on the fitted dose curve; in most records, active means well fitted curve in the direction sought with a large enough effect in the repeat runs; inconclusive means weak or mixed curves; inactive means flat fitted curve, though single readings scatter.
# How the values were obtained:
# [1] = qHTS assay to test for compound auto fluorescence at 535 nm (green) in HEK293 cells (AID 720680)
# [2] = qHTS assay to test for compound auto fluorescence at 460 nm (blue) in HEK293 cell free culture (AID 720681); further: potency means the concentration at half of the fitted maximal effect
# Procedure, shortened: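 Blue fluorescence (Ex 405/Em 460 nm, triamterene-equivalent) was read immediately after pin transfer of compound or DMSO into medium (DMEM, 10% FBS) without cells.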
# [3] = qHTS assay to test for compound auto fluorescence at 535 nm (green) in HEK293 cell free culture (AID 720682)
# Procedure, shortened: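 Using fluorescein as calibrant, autofluorescence was quantified at 485/535 nm in cell-free DMEM containing 10% FBS after pintool addition of compound or vehicle.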
# [4] = qHTS assay to test for compound auto fluorescence at 590 nm (red) in HEK293 cell free culture (AID 720683)
# Procedure, shortened: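 Red-channel autofluorescence of compounds in culture medium (DMEM, 10% FBS), no cells, measured at 540/590 nm. Rose Bengal sodium is the reference fluorophore for equivalence.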
# [5] = qHTS assay to test for compound auto fluorescence at 590 nm (red) in HepG2 cell free culture (AID 720684)
# Procedure, shortened: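 No cells present: MEM + 10% FBS only. Compound pinned in, red label read (540/590 nm). Activity = fluorescence equivalent to Rose Bengal sodium.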
# [6] = qHTS assay to test for compound auto fluorescence at 460 nm (blue) in HepG2 cell free culture (AID 720685); further: potency means the concentration at half of the fitted maximal effect
# Procedure, shortened: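 Cell-free plates of MEM plus 10% FBS received 23 nL compound or DMSO vehicle; blue-channel (405/460 nm) intensity scored against triamterene as reference fluorophore.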
# [7] = qHTS assay to test for compound auto fluorescence at 535 nm (green) in HepG2 cell free culture (AID 720686)
# [8] = qHTS assay to test for compound auto fluorescence at 460 nm (blue) in HepG2 cells (AID 720687)
# Procedure, shortened: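 Blue-channel autofluorescence (Ex/Em 405/460 nm, triamterene-equivalent) was measured after 1 hr compound exposure at 37 C, 5% CO2. Cells were HepG2, plated overnight at 37 C in MEM plus 10% FBS.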
# [9] = target: Glucocorticoid receptor (Homo sapiens) (UniProt P04150); test: qHTS assay to identify small molecule agonists of the glucocorticoid receptor (GR) signaling pathway (AID 720691; active means well fitted activation curve with a large enough effect in the signal ratio in the repeat runs, not every such curve was filed as active; inconclusive means weak or mixed curves, or effect the other way; inactive means no such curve, though single readings can be large or run the other way; the % refers to the signal ratio; further: potency means the concentration at half of the fitted maximal effect)
# Procedure, shortened: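 Measures GR pathway activation through a GRE-beta-lactamase reporter stably integrated in HeLa cells, with 18 h compound treatment at 37 C and fluorescence detection using a FRET substrate.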
# [10] = target: Glucocorticoid receptor (Homo sapiens) (UniProt P04150); test: qHTS assay to identify small molecule antagonists of the glucocorticoid receptor (GR) signaling pathway (AID 720692; active means well fitted inhibition curve with a large enough effect in the signal ratio in the repeat runs, not every such curve was filed as active; inconclusive means weak or mixed curves, or effect the other way; inactive means no such curve, though single readings can be large or run the other way; the % refers to the signal ratio; further: potency means the concentration at half of the fitted maximal effect)
# Procedure, shortened: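 Tox21 10K library screened in concentration-response for blockade of dexamethasone (5 nM final)-induced GRE-bla reporter activity in HeLa cells; 18 h treatment, fluorescence read.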
# Tags describe the fitted curve by direction and shape or compound fluorescence and quenching.
# Chain of Glucocorticoid receptor (Homo sapiens) (P04150 whole entry, looked up): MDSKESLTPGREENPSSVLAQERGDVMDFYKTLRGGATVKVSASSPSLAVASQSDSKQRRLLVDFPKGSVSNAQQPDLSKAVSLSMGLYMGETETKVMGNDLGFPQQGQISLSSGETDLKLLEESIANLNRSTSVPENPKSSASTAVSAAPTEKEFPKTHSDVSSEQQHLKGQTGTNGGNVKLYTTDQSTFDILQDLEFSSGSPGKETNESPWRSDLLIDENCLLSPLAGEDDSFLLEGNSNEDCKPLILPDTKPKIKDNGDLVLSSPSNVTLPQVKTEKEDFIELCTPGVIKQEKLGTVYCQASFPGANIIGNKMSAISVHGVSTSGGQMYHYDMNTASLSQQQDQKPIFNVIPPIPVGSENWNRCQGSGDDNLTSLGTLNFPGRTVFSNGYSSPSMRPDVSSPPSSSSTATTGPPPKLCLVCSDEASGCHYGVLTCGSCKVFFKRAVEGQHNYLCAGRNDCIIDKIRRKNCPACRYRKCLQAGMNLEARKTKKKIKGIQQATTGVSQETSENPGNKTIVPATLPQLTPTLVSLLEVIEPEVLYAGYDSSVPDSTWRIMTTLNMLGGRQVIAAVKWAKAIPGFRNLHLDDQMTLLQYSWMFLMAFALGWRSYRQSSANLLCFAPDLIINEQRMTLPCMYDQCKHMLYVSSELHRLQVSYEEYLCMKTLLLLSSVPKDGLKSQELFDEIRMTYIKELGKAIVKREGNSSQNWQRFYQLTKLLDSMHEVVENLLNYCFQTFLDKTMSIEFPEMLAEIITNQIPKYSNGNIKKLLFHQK
smiles,measurement,setting,value
CCOC(=O)[C@H](CCc1ccccc1)N[C@@H](C)C(=O)N(CC(=O)O)C1Cc2ccccc2C1,outcome,[1],inactive
same,Potency,[2],inactive
same,outcome,[3],inactive
same,outcome,[4],inactive
same,outcome,[5],inactive
same,Potency,[6],inactive
same,outcome,[7],inactive
same,Potency,[8],inactive
same,Potency,[9],inactive
same,Potency,[10],inactive
N#CCc1ccc(Cl)cc1Cl,outcome,[1],inactive
same,Potency,[2],inactive
same,outcome,[3],inactive
same,outcome,[4],inactive
same,Potency,[6],inactive
same,outcome,[7],inactive
CN1C(=O)OC(C)(C)C1=O,outcome,[1],inactive
same,Potency,[2],inactive
same,outcome,[3],inactive
same,outcome,[4],inactive
same,outcome,[5],inactive
same,Potency,[6],inactive
same,outcome,[7],inactive
same,Potency,[8],inactive
same,Potency,[9],inactive
same,Potency,[10],inactive
CC(CN(C)C)C(C)(O)Cc1ccc(Cl)cc1 (stereo not drawn),outcome,[1],inactive
same,Potency,[2],inactive
same,outcome,[3],inactive
same,outcome,[4],inactive
same,outcome,[5],inactive
same,Potency,[6],inactive
same,outcome,[7],inactive
same,Potency,[8],inactive
same,Potency,[10],inactive
C=CC(C)(CCC=C(C)C)OC(=O)CC(C)C (stereo not drawn),outcome,[1],inactive
same,Potency,[2],inactive
same,outcome,[3],inactive
same,outcome,[4],inactive
same,outcome,[5],inactive
same,Potency,[6],inactive
same,outcome,[7],inactive
same,Potency,[9],inactive
Cc1cc2c(OCC(CNC(C)(C)C)OC(=O)c3ccccc3)cccc2[nH]1 (stereo not drawn),outcome,[1],inactive
same,Potency,[2],inactive
same,outcome,[3],inactive
same,outcome,[4],inactive
same,outcome,[5],inactive
same,Potency,[6],inactive
same,outcome,[7],inactive
same,Potency,[9],inactive
same,Potency,[10],inactive
CC1(C)O[C@@H]2C[C@H]3[C@@H]4C[C@H](F)C5=CC(=O)C=C[C@]5(C)[C@H]4[C@@H](O)C[C@]3(C)[C@]2(C(=O)CO)O1,"fluorescence, % of fluorescein",[1],-0.126% [at 18.6 µM]
same,"fluorescence, % of fluorescent control",[2],-0.131% [at 18.6 µM]
same,activity change,[3],-0.178% [at 18.6 µM]
same,"fluorescence, % of fluorescent control",[4],-0.673% [at 18.6 µM]
same,"fluorescence, % of Rose Bengal",[5],-0.32% [at 18.6 µM]
same,"fluorescence, % of fluorescent control",[6],-0.0967% [at 18.6 µM]
same,"fluorescence, % of fluorescein control",[7],-0.129% [at 18.6 µM]
same,Potency,[9],1.29 µM [inconclusive] (active)
Cc1c(C)c2c(c(C)c1OC(=O)CCC(=O)OCCO)CC[C@@](C)(CCC[C@H](C)CCC[C@H](C)CCCC(C)C)O2,outcome,[1],inactive
same,Potency,[2],inactive
same,outcome,[3],inactive
same,outcome,[4],inactive
same,outcome,[5],inactive
same,Potency,[6],inactive
same,outcome,[7],inactive
same,Potency,[10],19 µM (active)
C[C@]12CC[C@@H]3c4ccc(O)cc4CC[C@H]3[C@@H]1CC[C@@H]2OC(=O)CCC1CCCC1,outcome,[1],inactive
same,Potency,[2],inactive
same,outcome,[3],inactive
same,outcome,[4],inactive
same,outcome,[5],inactive
same,Potency,[6],inactive
same,outcome,[7],inactive
same,Potency,[8],inactive
same,Potency,[10],10.7 µM (active) and 8.49 µM (active)
O=Cc1c2ccccc2c(Cl)c2ccccc12,outcome,[1],inactive
same,Potency,[2],inactive
same,outcome,[3],inactive
same,outcome,[4],inactive
same,outcome,[5],inactive
same,Potency,[6],inactive
same,outcome,[7],inactive
same,Potency,[8],inactive
same,Potency,[10],inactive
COc1ccccc1NC(=O)c1cc2ccccc2cc1O,outcome,[1],inactive
same,Potency,[2],44.7 µM (active)
same,outcome,[3],inactive
same,outcome,[4],inactive
same,outcome,[5],inactive
same,Potency,[6],39.8 µM [fluorescent] (active)
same,outcome,[7],inactive
same,Potency,[9],inactive
Cc1ccco1,outcome,[1],inactive
same,Potency,[2],inactive
same,outcome,[3],inactive
same,outcome,[4],inactive
same,outcome,[5],inactive
same,Potency,[6],inactive
same,outcome,[7],inactive
same,Potency,[8],inactive
same,Potency,[10],inactive
CCOC(=O)C1=C(C)NC(C)=C(C(=O)OC)C1c1cccc(Cl)c1Cl (stereo not drawn),outcome,[1],inactive
same,Potency,[2],inactive
same,outcome,[3],inactive
same,outcome,[4],inactive
same,outcome,[5],inactive
same,outcome,[7],inactive
same,Potency,[9],inactive
same,Potency,[10],10.7 µM (active)
OC(CCN1CCCC1)(c1ccccc1)C1CCCCC1 (stereo not drawn),"fluorescence, % of fluorescein",[1],6.8e-05% [at 18.6 µM]
same,"fluorescence, % of fluorescent control",[2],-0.0085% [at 18.6 µM]
same,activity change,[3],0.0202% [at 18.6 µM]
same,"fluorescence, % of fluorescent control",[4],-0.206% [at 18.6 µM]
same,"fluorescence, % of Rose Bengal",[5],-0.161% [at 18.6 µM]
same,"fluorescence, % of fluorescent control",[6],0.0206% [at 18.6 µM]
same,"fluorescence, % of fluorescein control",[7],-0.0329% [at 18.6 µM]
same,"fluorescence, % of fluorescent control",[8],0.0411% [at 18.6 µM]
same,Potency,[9],inactive
same,Potency,[10],inactive
Cc1cc(=O)c2c(O)c3c(O)cc(=O)c4c3c3c(cc(O)c1c23)C(C)(C)C=4O,outcome,[1],inactive
same,Potency,[2],inactive
same,outcome,[3],inactive
same,outcome,[4],inactive
same,outcome,[5],inactive
same,Potency,[6],inactive
same,Potency,[8],inactive
CCOC(=O)c1ccc(OCCN2C[C@H](O)[C@@H](O)[C@H](O)[C@H]2CO)cc1,outcome,[1],inactive
same,Potency,[2],inactive
same,outcome,[3],inactive
same,outcome,[4],inactive
same,outcome,[5],inactive
same,Potency,[6],inactive
same,outcome,[7],inactive
same,Potency,[8],inactive
same,Potency,[9],inactive
same,Potency,[10],inactive
FC(F)(F)c1ccccc1Cl,outcome,[1],inactive
same,Potency,[2],inactive
same,outcome,[3],inactive
same,outcome,[4],inactive
same,outcome,[5],inactive
same,Potency,[6],inactive
same,outcome,[7],inactive
same,Potency,[9],inactive
same,Potency,[10],inactive
Clc1ccc(Nc2nnc(Cc3ccncc3)c3ccccc23)cc1,outcome,[1],inactive
same,Potency,[2],inactive
same,outcome,[3],inactive
same,outcome,[4],inactive
same,outcome,[5],inactive
same,Potency,[6],inactive
same,outcome,[7],inactive
same,Potency,[9],inactive
O=C(CCCN1CC=C(n2c(=O)[nH]c3ccccc32)CC1)c1ccc(F)cc1,outcome,[1],inactive
same,Potency,[2],inactive
same,outcome,[3],inactive
same,outcome,[4],inactive
same,outcome,[5],inactive
same,Potency,[6],inactive
same,outcome,[7],inactive
same,Potency,[9],inactive
O=C(/C=C/c1ccc(O)c(O)c1)O[C@@H]1C[C@@](OC(=O)/C=C/c2ccc(O)c(O)c2)(C(=O)O)C[C@@H](O)[C@@H]1O,outcome,[1],inactive
same,Potency,[2],inactive
same,outcome,[3],inactive
same,outcome,[4],inactive
same,outcome,[5],inactive
same,Potency,[6],inactive
same,outcome,[7],inactive
same,Potency,[9],inactive
same,Potency,[10],inactive
COc1cc(N)c(Cl)cc1C(=O)NC1CCN(CCCOc2ccc(F)cc2)CC1OC (stereo not drawn),"fluorescence, % of fluorescein",[1],0.0057% [at 18.6 µM]
same,"fluorescence, % of fluorescent control",[2],-0.0155% [at 18.6 µM]
same,activity change,[3],0.0082% [at 18.6 µM]
same,"fluorescence, % of fluorescent control",[4],0.142% [at 18.6 µM]
same,"fluorescence, % of Rose Bengal",[5],-0.186% [at 18.6 µM]
same,"fluorescence, % of fluorescent control",[6],-0.0728% [at 18.6 µM]
same,"fluorescence, % of fluorescein control",[7],-0.0661% [at 18.6 µM]
same,Potency,[10],inactive
CCOc1cccc(-n2cc(C(=O)N3CCN(c4cc(C(=O)O)c5ccccc5c4)CC3)nc2-c2ccc(C)cc2)c1,outcome,[1],inactive
same,Potency,[2],inactive
same,outcome,[3],inactive
same,outcome,[4],inactive
same,outcome,[5],inactive
same,Potency,[6],inactive
same,outcome,[7],inactive
same,Potency,[9],inactive

# Source: PubChem BioAssay (Tox21)
